Results published in PubChem BioAssay AID624305 (National Center for Advancing Translational Sciences (NCATS), 2012).
Inconclusive results are not listed. A call without a number means that no potency is given here. The source made the active and inactive calls. Calls come from the whole dose curve; as a rule, active = well fitted activation curve with a large enough effect; inconclusive = small, poorly fitted or top-dose-only effect; inactive = no such curve, though single readings can be large or run the other way.

experiment: qHTS assay for re-activators of p53 using a Luc reporter: Hit Validation; details: p53-responsive luciferase reporter cells, luminescence, H1299 line expressing heat-sensitive Ala138Val p53; series mostly up to 46.1 µM; note: nearly all actives have a fitted effect of over 75% in size
Outline: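 H1299 (p53-null) cells stably carrying p53-A138V and a BP100-luciferase reporter, 1000 cells/well, treated 24 h at 37 deg C. Compounds at several concentrations, 1:5 dilution; nocodazole control; luminescence read after 10 min with detection reagent.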
Potency is the fitted concentration of half-maximal effect.

Row | SMILES | Potency | activation
1 | Nc1nonc1-n1nnc(C(=O)N/N=C/c2ccc(Br)cc2)c1CSC1=NCCS1 | 3660 nM (active) | 
2 | Cc1ccc(NC(=S)NC(=O)c2cccs2)cc1F | 9200 nM (active) | 
3 | COc1ccc(/C(O)=C2/C(=O)C(=O)N(CCN3CCOCC3)C2c2ccccn2)cc1 (stereo not drawn) | inactive | 
4 | CCCSc1ccc2nc(-c3ccccc3)cn2c1 | 206 nM (active) | 
5 | O=C(Nc1cnc2ccccc2c1)C1COc2ccccc2O1 (stereo not drawn) | 9200 nM (active) | 
6 | O=C(N/N=C/C1C(c2ccccc2)C1(Cl)Cl)c1cccc(Cl)c1 (stereo not drawn) | inactive | 
7 | CC(C)(C)c1ccc(S(=O)(=O)N2CCSC2)cc1 |  | -4.43% [at 9.22 µM] (inactive)
8 | Clc1ccc(OCc2nc(-c3ccccn3)n[nH]2)cc1 | inactive | 
9 | Nn1cnnc1N/N=C\c1ccc(-c2ccccc2[N+](=O)[O-])o1 | inactive | 
10 | C=CCSC1=N/C(=C\c2cc(OCC)c(OC(C)=O)c([N+](=O)[O-])c2)C(=O)S1 | inactive | 
11 | O=C(O)/C=C/c1nc(-c2ccccc2)n2ccccc12 | inactive | 
12 | O=C(c1cccs1)c1coc2ccc(O)cc12 | 16400 nM (active) | 
13 | Cn1cc(Cl)c(C(=O)Nc2nc3ccccc3s2)n1 | 231 nM (active) | 
14 | CCc1ccc(OCC(=O)NC(NC(=S)Nc2ccccc2C)C(Cl)(Cl)Cl)cc1 (stereo not drawn) | inactive | 
15 | CCOc1ccc(-c2nnc(SCC(=O)N3CCNC3=O)o2)cc1 | 2060 nM (active) | 
16 | Cc1cc2[nH]c3ccccc3c2c(C)n1 | inactive | 
17 | O=C(NNC(=O)c1cc(-c2ccccc2)nn1-c1ccccc1)c1ccccc1 |  | 1.05% [at 9.22 µM] (inactive)
18 | COc1ccc2[nH]c(=O)c3c(c2c1)OC(C)(C)C=C3 | inactive | 
19 | N#C/C(=C\c1ccc(OCc2ccc(Br)cc2)cc1)C(=O)Nc1cccc(C(=O)O)c1 | 2910 nM (active) | 

Row | SMILES | Potency | activation
20 | O=C(Nc1nc2c(s1)CCCC2)C1COc2ccccc2O1 (stereo not drawn) | 231 nM (active) | 
21 | O=C(NNC(=O)c1cccnc1SCc1cccc([N+](=O)[O-])c1)c1ccccn1 | inactive | 
22 | CCN(CC(=O)NCc1cccs1)c1ccc(S(=O)(=O)N2CCOCC2)cn1 | inactive | 
23 | CC12CCC(C(=O)N(CSC(=S)N/N=C\c3ccccc3O)C1=O)C2(C)C (stereo not drawn) | inactive | 
24 | CCCCCNC(=O)N[C@H](C(=O)O)C(C)C | inactive | 
25 | CN(Cc1ccccc1)C(=O)CNC(=O)Cn1cnc2ccccc2c1=O | inactive | 
26 | Cc1ccc(C(=O)NC2CC2)cc1S(=O)(=O)N1CCOCC1 | inactive | 
27 | COc1cc(C(=S)N2CCOCC2)ccc1OC(=O)c1ccccc1C | inactive | 
28 | COc1ccc(CCC(C)NCC(C)c2ccccc2)cc1 (stereo not drawn) | inactive | 
29 | COc1ccc(C(=O)N/N=C(\C)c2ccccn2)cc1OC | 13000 nM (active) | 
30 | Cc1cc(C(=O)COC(=O)c2cccc(O)c2)c(C)n1C1CC1 | 130 nM (active) | 
31 | OCc1cc(Br)ccc1OCc1nc2ccccc2s1 | 2910 nM (active) | 
32 | Cc1ccc2nc(-c3ccc(NC(=O)COC(=O)c4cncc(Br)c4)cc3)sc2c1 | 146 nM (active) | 
33 | COc1ccc(N2CCN(C3CCCN(Cc4cccc(OC)c4)C3)CC2)cc1 (stereo not drawn) | inactive | 
34 | Cc1nn(-c2ccccc2)c(N2CCCC2)c1/C=N/NC(=O)c1cc(-c2ccccc2)nc2ccccc12 | inactive | 
35 | O=C(CCCN1C(=O)/C(=C/c2ccco2)SC1=S)Nc1ccccc1 | inactive | 
36 | CCN(CC)c1ccc(NC(=O)CN2CCN(CC(=O)Nc3ccccc3F)CC2)cc1 | inactive | 
37 | O=C(c1ccccc1)n1c(=S)nc2ccccn21 | 164 nM (active) | 
38 | N#Cc1cccc(N=Cc2c(O)ccc3ccccc23)c1 | inactive | 
